The results in this text go back to PMC6602471.

Whole data set: some 1,300 sequences, median “log fluorescence intensity” near 8.9, cut for the highest 2% near 13. The sample holds the highest values, similar sequences and a random draw of the others, so the mix is not that of the screen.

The experiment deals with T1, ELK1 (Homo sapiens, UniProt P19419 1-428).
T1 sequence: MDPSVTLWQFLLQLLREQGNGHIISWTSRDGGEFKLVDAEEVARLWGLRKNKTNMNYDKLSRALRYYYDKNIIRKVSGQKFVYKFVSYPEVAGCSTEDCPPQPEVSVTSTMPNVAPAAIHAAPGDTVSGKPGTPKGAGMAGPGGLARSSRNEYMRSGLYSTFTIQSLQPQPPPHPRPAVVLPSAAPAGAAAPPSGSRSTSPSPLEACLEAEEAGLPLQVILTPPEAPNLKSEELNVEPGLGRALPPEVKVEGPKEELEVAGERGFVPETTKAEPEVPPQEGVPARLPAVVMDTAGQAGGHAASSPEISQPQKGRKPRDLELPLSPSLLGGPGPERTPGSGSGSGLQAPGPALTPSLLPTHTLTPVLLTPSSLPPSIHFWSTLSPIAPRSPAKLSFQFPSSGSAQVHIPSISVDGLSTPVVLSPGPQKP
The experiment can be described thus: custom PBM; custom protein-binding microarray; buffer, salt, pH and temperature not stated; high values mean tight binding. The note with it: dsDNA, one strand shown.
In the case of “TACTGACTTATATATGCGGATGCACATGAATAGACCGTCTTGATTCGCTTGACGCTGCTG”, the binding signal is 9.12 log fluorescence intensity.
On to “CGGAAGGGTCGTAAACGTCGGATATCCGGTTCTTCTGTCTTGATTCGCTTGACGCTGCTG”, for which the binding signal was 12.1 log fluorescence intensity.
As for “CTGGGACATGACCCAACTCTGCCACGTGGGTCGTTTGTCTTGATTCGCTTGACGCTGCTG”, the binding signal is 8.96 log fluorescence intensity.
“CGGAAGTGTCGTAAACGTCGAATATCCGGTTCTTCTGTCTTGATTCGCTTGACGCTGCTG”: the binding signal is 11.7 log fluorescence intensity.
In the case of “CGGAAGTGTCGAAAACGTCGGATATCCGGTTCTTCTGTCTTGATTCGCTTGACGCTGCTG” it was 12.4 log fluorescence intensity; in that of “GCTGATGCGGTGCATACCCCACCGGATGTGACCCCGGTCTTGATTCGCTTGACGCTGCTG”, 10.2 log fluorescence intensity; in that of “CGGAAGTGGCGTAAACGTCGGATATCCGGTTCTTCTGTCTTGATTCGCTTGACGCTGCTG”, 12.1 log fluorescence intensity.
With “GGGAAGTGTCGTAAACGTCGGATATCCGGTTCTTCTGTCTTGATTCGCTTGACGCTGCTG” the figure was 12.6 log fluorescence intensity.
For the sequence “CGGAAGTGTCGTAAACGTCGGATATCCGGTTCTACTGTCTTGATTCGCTTGACGCTGCTG”, the binding signal is 12.4 log fluorescence intensity.
Regarding “TGTCAGGTAAGGGAATGTAGATCACGTGAATGAAAAGTCTTGATTCGCTTGACGCTGCTG”, the binding signal is 8.9 log fluorescence intensity.
As to “TAAAGGGAAGACGGTTGTGGTAGGTCCGGGTATTAAGTCTTGATTCGCTTGACGCTGCTG”, the binding signal is 8.98 log fluorescence intensity.
In the case of “CACAATTTTTACAGTAATGTAGCACGCGTAATTCCTGTCTTGATTCGCTTGACGCTGCTG” it was 8.98 log fluorescence intensity; in that of “CGGAAGTGTCGTAAACGTCGGATATCCGGTTCTTCGGTCTTGATTCGCTTGACGCTGCTG”, 12.4 log fluorescence intensity.
With “CGGAAGTGTCATAAACGTCGGATATCCGGTTCTTCTGTCTTGATTCGCTTGACGCTGCTG” the figure was 12.1 log fluorescence intensity.
With “GCTGCTGCGGTGCATACCCCACCGGATGTGACCTCGGTCTTGATTCGCTTGACGCTGCTG” the figure was 10.1 log fluorescence intensity; with “CGGAAGTGTCGTAAATGTCGGATATCCGGTTCTTCTGTCTTGATTCGCTTGACGCTGCTG”, 12.7 log fluorescence intensity; with “GCTGCCGCGGTGCATACCCCACCGGATGTGACCCCGGTCTTGATTCGCTTGACGCTGCTG”, 10.5 log fluorescence intensity.
For the sequence “CTGGGACTTGACCCAACTCTGCCGCGTGGGTCGTTTGTCTTGATTCGCTTGACGCTGCTG”, the binding signal is 8.91 log fluorescence intensity.
Take “CGGAAGTGTCCTAAACGTCGGATATCCGGTTCTTCTGTCTTGATTCGCTTGACGCTGCTG”: the binding signal was 12.4 log fluorescence intensity.
As for “TAAAGGGAAGGCGGTTGTGGTAGTTCCGGGTATTAAGTCTTGATTCGCTTGACGCTGCTG”, the binding signal was 11.5 log fluorescence intensity.
Turning to “CGGAAGTGTCGTAAACGTCGGATATCCGGTGCTTCTGTCTTGATTCGCTTGACGCTGCTG”, the binding signal was 12.5 log fluorescence intensity.
For “CGGAAGTGTCGTAAACGTCGGATATACGGTTCTTCTGTCTTGATTCGCTTGACGCTGCTG”, the binding signal is 9.29 log fluorescence intensity.
Regarding “TCCAGCTACCAGCTCCACCCACTTCAGGCCTTGTAGGTCTTGATTCGCTTGACGCTGCTG”, the binding signal was 8.99 log fluorescence intensity.
As for “TGTCGGGCAAGGGAATGTAGATCACGTGAATGAAAAGTCTTGATTCGCTTGACGCTGCTG”, the binding signal was 9.09 log fluorescence intensity.
Take “CTGGGATTTGACCCAACTCTGCCACGTGGGTCGTTTGTCTTGATTCGCTTGACGCTGCTG”: the binding signal is 9.02 log fluorescence intensity.
As to “CTGAAGTGTCGTAAACGTCGGATATCCGGTTCTTCTGTCTTGATTCGCTTGACGCTGCTG”, the binding signal is 12.3 log fluorescence intensity.
Regarding “TCCGGCTACAAGCTCCACCCACTTCAGGCCTTGTAGGTCTTGATTCGCTTGACGCTGCTG”, the binding signal was 8.93 log fluorescence intensity.
For the sequence “CGGAAGTGTCGTAAACGTCCGATATCCGGTTCTTCTGTCTTGATTCGCTTGACGCTGCTG”, the binding signal is 12.3 log fluorescence intensity.
As to “GCTGCTGCGGTGCATACCCCACCGGATGTGCCCCCGGTCTTGATTCGCTTGACGCTGCTG”, the binding signal was 10.2 log fluorescence intensity.
In the case of “CGGAAGTGTCGTAAACGTCGGATATCCGGTTCCTCTGTCTTGATTCGCTTGACGCTGCTG” it was 12.5 log fluorescence intensity.
For “CGGAAGTGTCGTAAACTTCGGATATCCGGTTCTTCTGTCTTGATTCGCTTGACGCTGCTG”, the binding signal is 12.3 log fluorescence intensity.
“TGGAAGTGTCGTAAACGTCGGATATCCGGTTCTTCTGTCTTGATTCGCTTGACGCTGCTG”: the binding signal is 12.5 log fluorescence intensity.
“TCCGGCTACCAGCTCCACCCACTTCAGGCCTTGTCGGTCTTGATTCGCTTGACGCTGCTG”: the binding signal was 9.01 log fluorescence intensity.
Consider “CGGAACTGTCGTAAACGTCGGATATCCGGTTCTTCTGTCTTGATTCGCTTGACGCTGCTG”, for which the binding signal was 12.5 log fluorescence intensity.
As for “CGGAAGTGTCGTAAACGTGGGATATCCGGTTCTTCTGTCTTGATTCGCTTGACGCTGCTG”, the binding signal is 11.4 log fluorescence intensity.
With “GGAAAAAGGCCCAGGGTAACACCGGAATTGGGCTTAGTCTTGATTCGCTTGACGCTGCTG” the figure was 9.46 log fluorescence intensity.
In the case of “GGAAAAAGGCCCAGGATAACACCGGAAGTGGGCTTAGTCTTGATTCGCTTGACGCTGCTG” it was 11.1 log fluorescence intensity; in that of “TGTCGGGTAAGGGAATGTAGATCACGTGAATGATAAGTCTTGATTCGCTTGACGCTGCTG”, 9.11 log fluorescence intensity.
With “GCTGCTGCGGTGCTTACCCCACCGGATGTGACCCCGGTCTTGATTCGCTTGACGCTGCTG” the figure was 10.2 log fluorescence intensity; with “CGGAAGTGTCTTAAACGTCGGATATCCGGTTCTTCTGTCTTGATTCGCTTGACGCTGCTG”, 12.1 log fluorescence intensity; with “CGGTAGTGTCGTAAACGTCGGATATCCGGTTCTTCTGTCTTGATTCGCTTGACGCTGCTG”, 12.5 log fluorescence intensity.
